Measurements published in PubChem BioAssay (NCI).
About 79,000 compounds went through this panel and 15% of them were active in at least one assay; those are over-represented in the sample as a whole. Calls of active or inactive are those of the source. Rule as the data show it: active = growth inhibition above about 70%; inactive = the rest.

Columns and labels:
[1] = NCI Yeast Anticancer Drug Screen. Data for the rad50 strain (AID 155);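 also: 0% = growth of vehicle-only cultures of the same strain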; details: S. cerevisiae rad50 strain growth inhibition; at 50.0 µM; hits give high values
Outline: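 Inhibition values express reduced yeast growth in compound-treated cultures relative to vehicle-treated controls.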

[2] = NCI Yeast Anticancer Drug Screen. Data for the mec2-1 strain (AID 157); details: S. cerevisiae mec2-1 strain, at 50.0 µM, hits give high values
Outline: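 Mutant yeast (mec2-1) grown with compound; growth inhibition relative to vehicle control reported.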

[3] = NCI Yeast Anticancer Drug Screen. Data for the sgs1 mgt1 strain (AID 161);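 also: 0% = growth of cultures given vehicle only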; details: S. cerevisiae sgs1 mgt1 strain, at 50.0 µM, hits give high values
Outline: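 Percent growth inhibition was derived by comparing compound-exposed mutant yeast with vehicle-exposed cultures. The strain carries alterations in DNA damage repair.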

[4] = NCI Yeast Anticancer Drug Screen. Data for the cln2 rad14 strain (AID 165);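 also: 0% = growth equal to vehicle treated cultures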; details: S. cerevisiae cln2 rad14 strain, at 50.0 µM, hits give high values
Outline: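 Readout is yeast growth inhibition versus vehicle-treated controls, using a strain with cln2 and rad14 alterations exposed to compound.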

[5] = NCI Yeast Anticancer Drug Screen. Data for the bub3 strain (AID 167); details: S. cerevisiae bub3 mutant strain, at 50.0 µM, hits give high values
Outline: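 Steps: expose the mutant yeast strain to compound; grow alongside vehicle-treated cultures; measure growth; express inhibition against the vehicle cultures.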

[6] = NCI Yeast Anticancer Drug Screen. Data for the mlh1 rad18 strain (AID 175); details: S. cerevisiae mlh1 rad18 strain growth inhibition; at 50.0 µM; hits give high values
Outline: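 Genetically defined yeast (DNA repair-deficient) exposed to compounds; growth inhibition determined relative to vehicle.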

Measured: growth inhibition

CCCCCOC(=O)c1c(Cl)c(Cl)c(C(=O)OCCCCC)c(Cl)c1Cl
inactive: [1] -18.2% | [2] -39% | [3] 0.85% | [4] -6.85% | [5] -6.5% | [6] -9%

Oc1cc2c(cc1O)-c1[nH]ncc1CC2
inactive: [1] 24.5% | [2] 0.25% | [3] 3.35% | [4] -17.4% | [5] 4.55% | [6] -4.55%

O=C(Oc1c(Cl)c(Cl)c(Cl)c(Cl)c1Cl)c1ccc([N+](=O)[O-])cc1
inactive: [1] -27.6% | [2] -1.55% | [3] -26.6% | [4] -49% | [5] 3.9% | [6] -9.25%

O=S(=O)(c1ccccc1)c1cccc2c1NCCC2
inactive: [1] 34.9% | [2] -1.75% | [3] 34.4% | [4] 8.4% | [5] 62.3% | [6] 43.6%

O=C(NCCCCC[N+](CCCCCNC(=O)c1ccccc1)(CCCCCNC(=O)c1ccccc1)CCCCCNC(=O)c1ccccc1)c1ccccc1
inactive: [1] 3.65% | [2] 10.4% | [3] -15.2% | [4] -2.2% | [5] -1.65% | [6] -7.85%

COc1cc(NCCN=C(N)NC#N)c2ncccc2c1
inactive: [1] 0.95% | [2] 4.75% | [3] -0.7% | [4] -18.4% | [5] -15.4% | [6] 2.6%

Fc1ccc(CSc2cnnc(SCc3ccc(F)cc3)c2SCc2ccc(F)cc2)cc1
inactive: [1] -23.2% | [2] 2.75% | [3] -20.2% | [4] -21.9% | [5] -13.9% | [6] -34.7%

CC/C=C/CC(=O)NCc1ccc(O)c(OC)c1
inactive: [1] 5.45% | [2] -1.15% | [3] -7.95% | [4] 48.3% | [5] -2.9% | [6] -16.7%

O=C1OC(c2cccc(Cl)c2)=N/C1=C\c1cc(Br)ccc1O
inactive: [1] 20.6% | [2] 5.7% | [3] 27.8% | [4] 5.2% | [5] -0.4% | [6] 5.95%

CCc1ncc(C)[nH]1
inactive: [1] 0.55% | [2] -13.8% | [3] -6.35% | [4] -0.15% | [5] -12.1% | [6] -8.8%

Cc1cc2c(=O)cc(-c3ccccc3)oc2c(C(=O)O)c1C
inactive: [1] -12.7% | [2] -8.55% | [3] 14.8% | [4] -19.7% | [5] -4.65% | [6] -10.4%

Cc1nc(SCC(=O)Nc2ccc(Cl)cc2)c2sc(=S)n(-c3ccccc3)c2n1
inactive: [1] -14.2% | [2] 4.6% | [3] -1.25% | [4] 2.35% | [5] -4.4% | [6] 5.4%

CC1CCC2(OC1)OC1CC3C4CCC5CC(O)CCC5(C)C4C(=O)C(O)C3(C)C1C2C (stereo not given)
inactive: [1] 39.5% | [2] 17.9% | [3] 49% | [4] 16.7% | [5] 14.5% | [6] 41%

O=C(O)C1CCCCC1O (stereo not given)
inactive: [1] -11.6% | [2] 21.1% | [3] -5.25% | [4] 23.3% | [5] 21.4% | [6] 1.3%

CCCC(CCO)(CCO)c1ccccc1
inactive: [1] 16.6% | [2] -30.4% | [3] -9.65% | [4] 10.9% | [5] 8.1% | [6] -5.7%

CCN(CC)CCOc1ccc(C)c2c1C(=O)CC2
inactive: [1] -27.6% | [2] -9.2% | [3] -8.45% | [4] -8.7% | [5] 21.4% | [6] -23.6%

O=C(NC(=S)OC1CCCC1OC(=S)NC(=O)c1ccccc1)c1ccccc1 (stereo not given)
inactive: [1] -21.5% | [2] -12.6% | [3] -10.1% | [4] 14.5% | [5] -13.2% | [6] -33.7%

COc1ccccc1-n1c(O)c(N=Nc2ccccc2)c(=O)n(-c2ccc(C)cc2)c1=S
inactive: [1] 38.3% | [2] -8.95% | [3] 66.8% | [4] -10.8% | [5] -2.2% | [6] 12.8%

O=c1[nH]c(=O)n(CCCCOc2ccccc2)cc1-c1ccccc1
inactive: [1] 3.75% | [2] 10.2% | [3] 19.6% | [4] 0.7% | [5] 12.1% | [6] 5.9%

COc1ccc(/C=C2\CCCC3=C2NC(=S)NC3c2ccc(OC)cc2)cc1 (stereo not given)
inactive: [1] 24.8% | [2] 21.4% | [3] -6.35% | [4] 5.9% | [5] -1.95% | [6] -37.4%

O=c1nc2sc3ccccc3c(=O)n2[nH]1
inactive: [1] -39.6% | [2] -42% | [3] -2.85% | [4] 6.85% | [5] -12.2% | [6] -28.8%

CCCCC(C)NC(=O)c1ccccc1 (stereo not given)
inactive: [1] 4.3% | [2] 11.3% | [3] -23.8% | [4] -52.5% | [5] -3.8% | [6] 2%

O=C(/C=C(/CC(=O)c1ccccc1)C(=O)c1ccccc1)c1ccccc1
inactive: [1] -13.1% | [2] -22.9% | [3] -11.2% | [4] -22.1% | [5] -10.5% | [6] -30.8%

COc1ccc(C[n+]2ccccc2C#N)cc1OC
inactive: [1] 4.7% | [2] -13.8% | [3] -10.4% | [4] -15.8% | [5] 4.25% | [6] 3.2%

COC1C(/C=[N+](\C)[O-])OC2OC(C)(C)OC21 (stereo not given)
inactive: [1] 10.2% | [2] -9.5% | [3] -12.8% | [4] -26.1% | [5] 17.6% | [6] 12.8%

c1ccc(CCc2nc3ccccc3[nH]2)cc1
inactive: [1] -1.9% | [2] 11.1% | [3] 1.5% | [4] -33.6% | [5] -37.1% | [6] -10.9%

COc1cccc2ccc(C(=O)c3ccccc3)nc12
inactive: [1] 34.2% | [2] -3.2% | [3] 7.8% | [4] 23.6% | [5] 28.2% | [6] 15.9%

CCN(CC)CC(C)(C)C=O
inactive: [1] 26.9% | [2] -19.8% | [3] 20.8% | [4] 4.3% | [5] -7.55% | [6] 15.1%

CCOC(=O)CN(c1scc(-c2ccccc2)c1C(=O)OCC)S(=O)(=O)c1ccc(C)cc1
inactive: [1] -15.7% | [2] -28.6% | [3] 0.05% | [4] -57.6% | [5] -2.7% | [6] 0.85%

O=C1CC2(CCc3ccccc32)C(=O)N1CN1CCN(CCO)CC1 (stereo not given)
inactive: [1] 12.6% | [2] -5.8% | [3] 3.9% | [4] 9% | [5] 7.15% | [6] 11.9%

Cc1c2c(n3c(nc4ccccc43)c1C#N)SCC2
inactive: [1] -51.3% | [2] -49.3% | [3] -44.5% | [4] -8.5% | [5] -22% | [6] -17.5%

O=C(C(c1ccccc1)C(F)(F)F)N1CCCC1 (stereo not given)
inactive: [1] 7.4% | [2] -7.8% | [3] 5.05% | [4] -13.3% | [5] 13.8% | [6] 0.6%

CC(=O)Nc1ccc(C(=O)NN2C(=O)CSC2c2ccc(O)cc2)cc1 (stereo not given)
inactive: [1] -36% | [2] -36.1% | [3] -44.5% | [4] -15.7% | [5] -30.2% | [6] -49.7%

COc1ccc2[nH]c3c(c2c1)[C@H](c1ccccc1)C[C@@H]1C(=O)N(c2ccccc2)C(=O)[C@H]31
inactive: [1] -5.25% | [2] -6.65% | [3] 1.75% | [4] 0.65% | [5] -8.9% | [6] -7.95%

COC(=O)C1CCCN1C(=O)c1ccccc1 (stereo not given)
inactive: [1] 3.6% | [2] -0.4% | [3] -16.2% | [4] -36.8% | [5] -5% | [6] 11.6%

CC1(C)CCCC(C)(C)C1=NO
inactive: [1] -20.2% | [2] -5.6% | [3] -9.75% | [4] 12.4% | [5] 5.75% | [6] 22.9%

Oc1ccccc1C1SC(c2ccccc2O)SC(c2ccccc2O)S1 (stereo not given)
active: [1] 96.9% | [2] 96% | [3] 95.7% | [4] 93.1% | [5] 97% | [6] 95.8%

COc1ccc2nccc(C)c2c1
inactive: [1] -13% | [2] 16.9% | [3] -0.9% | [4] -0.9% | [5] 1.5% | [6] -0.25%

C=CCNC(=S)N/C=C\c1c(C(=O)O)cc([N+](=O)[O-])cc1[N+](=O)[O-]
inactive: [1] -7.85% | [2] -24.1% | [3] -31.2% | [4] -23.2% | [5] 3.2% | [6] 5.6%

Clc1ccnnc1Cl
inactive: [1] -17.7% | [2] -30.8% | [3] -43% | [4] 13.2% | [5] -37.5% | [6] -15.7%
